96 molecules from PubChem BioAssay AID651812 (National Center for Advancing Translational Sciences (NCATS), 2012) can be followed below.

About 650 (31%) of roughly 2,100 compounds were called active. About 16% were inconclusive and are not listed. Calls follow the shape of the dose curve; as a rule, active = well fitted inhibition curve with a large enough effect; inconclusive = small, poorly fitted or top-dose-only effect; inactive = flat fitted curve, though single readings scatter. Some of the results follow. A call without a number means that no potency is given here.
Potency is read from the fitted curve at half-maximal effect.

A short description of this assay: qHTS for inhibitors of Vif-A3G interactions: Cherry picks. Also: nearly all actives have a fitted effect of over 80% in size. Particulars: HeLa A3G-eYFP + Vif (tagged APOBEC3G with the HIV-1 protein that degrades it), 24 h; Potency: eYFP fluorescence increase; series mostly up to 36.9 µM. The method in brief: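 Cherry-picked compounds tested at several concentrations on A3G-eYFP/Vif HeLa cells for 24 hours; loss of Vif-driven degradation read as eYFP fluorescence by cytometric plate imaging, 488 nm excitation, 500-530 nm emission.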
Regarding `COc1ccc(N/C=C/c2nc(SC)nnc2C)cc1`, the Potency result was “inactive”.

Consider `Cn1ccnc1Sc1nc2ccccc2nc1NS(=O)(=O)c1ccccc1`, for which the Potency entry is “inactive”.

For the molecule `CCN1C(=S)SC(=O)C1=C1C=C(C)N(Cc2ccco2)C(C)=C1`, the Potency is 14 µM (active).

Regarding `CSc1ccccc1NC(=O)COC(=O)/C=C/c1ccco1`, the Potency entry is “inactive”.

On to `COc1cc(/C=C(\C#N)c2nc3ccccc3[nH]2)ccc1O`, for which the Potency is 5.8 µM (active).

Turning to `CC[n+]1c(/C=C/Nc2ccccc2)oc2ccccc21`, the Potency was 14.6 µM (active).

For the molecule `CN(C)c1ccc2nc3c(=O)[nH]c(=O)nc-3n(CC(O)C(O)C(O)CO)c2c1` (stereo unspecified), the Potency result is “inactive”.

Turning to `Cc1c(C(=O)Nc2cnccn2)oc2ccccc12`, the Potency result was “inactive”.

Regarding `O=c1[nH]cnc2n[nH]nc12`, the Potency result was “inactive”.

For `O=C(Nc1cc(F)cc(F)c1)c1ccc(NCCc2ccccc2)c([N+](=O)[O-])c1`, the Potency was 14.6 µM (active).

For the molecule `COc1ccc2nc(SCC(C)=O)c(C#N)cc2c1`, the Potency was 3.26 µM (active).

Consider `Cc1cc2nc(-c3ccc(SCC(=O)Nc4ccc(S(=O)(=O)N5CCCC5)cc4)nc3)[nH]c2cc1C`, for which the Potency result was “inactive”.

With `Cc1ccc2nc(/C(C#N)=C\c3ccc([N+](=O)[O-])o3)[nH]c2c1`, the Potency was 3.26 µM (active).

`CCOc1ccc(C(=O)Nc2cc(-c3nc4ccccc4[nH]3)ccc2Cl)cc1[N+](=O)[O-]`: the Potency result is “inactive”.

On to `Cc1ccc(/C=N/NC(=O)c2cc(C)oc2C)cc1`, for which the Potency entry was “inactive”.

As to `COc1cc(SC)ccc1C(=O)N1CCN(c2ccccc2OC)CC1`, the Potency entry was “inactive”.

With `N=C1S/C(=C\c2ccc(-c3cccc(Cl)c3)o2)C(=O)N1c1nccs1`, the Potency was 20.6 µM (active).

As for `CCOC(=O)c1[nH]c(C)c(C(=O)Nc2ccc(C)cc2C)c1C`, the Potency entry is “inactive”.

In the case of `CCOc1ccc(Br)cc1/C(C)=N\NC1=NCCN1`, the Potency entry is “inactive”.

Turning to `COc1cc(/C=C(\C#N)c2nc3ccc(C)cc3[nH]2)ccc1OC(C)C`, the Potency was 20.6 µM (active).

For the molecule `COc1ccc(-n2nnnc2-c2cccc(OC)c2)cc1`, the Potency result is “inactive”.

With `Cc1ccc(N=C2NC(=O)/C(=C/c3cn(C)c4ccccc34)S2)cc1C`, the Potency is 17.7 µM (active).

For `CCc1ccc2nc(N(CCCN(C)C)C(=O)c3ccc(S(=O)(=O)N(C)C4CCCCC4)cc3)sc2c1`, the Potency entry is “inactive”.

Turning to `COc1cc2ccccc2cc1C(=O)N/N=C/c1cccs1`, the Potency result is “inactive”.

As to `CC(=O)c1cccc(-c2ccnc3c2CC(C(=O)NCc2ccc(F)c(F)c2)O3)c1` (stereo unspecified), the Potency result is “inactive”.

For `CN(C)c1ccc(/C=C/c2cc(N(C)C)nc3ccccc23)cc1`, the Potency was 13 µM (active).

`COC(=O)c1[nH]c2c(c1C(=O)OC)CCc1ccccc1-2`: the Potency entry was “inactive”.

Turning to `COc1cc(/C=C(/C(=O)c2cccs2)c2nc3ccccc3[nH]2)ccc1O`, the Potency result is “inactive”.

As to `COc1cc(/C=C/C(C)=NNc2ccccc2)ccc1O`, the Potency entry is “inactive”.

For the molecule `CCN(CC)c1ccc(NC(=O)c2ccc(=O)[nH]c2)cc1S(=O)(=O)Nc1ccccc1OC`, the Potency entry was “inactive”.

Consider `O=C(Nc1ccccc1-c1nc2ccccc2[nH]1)c1ccc(N2C(=O)CCC2=O)cc1`, for which the Potency was 23.1 µM (active).

Take `COc1ccccc1/C=C/C=N/NC(=O)c1cc(-c2ccc(C)o2)[nH]n1`: the Potency entry was “inactive”.

As for `CCCCOc1nc2ccccc2nc1NS(=O)(=O)c1ccc(F)cc1`, the Potency entry was “inactive”.

In the case of `COc1ccccc1N1CCN(c2ncnc3c2oc2ccccc23)CC1`, the Potency result is “inactive”.

Turning to `N#CC1=C(N)Oc2cc(N)ccc2C1c1ccc(F)cc1F` (stereo unspecified), the Potency was 18.4 µM (active).

Take `CN(C)c1ccc(/C=C/c2ccnc3ccc(I)cc23)cc1`: the Potency is 5.17 µM (active).

For `Nc1nonc1-c1nc2ccccc2n1Cc1ccc(F)cc1`, the Potency result is “inactive”.

For the molecule `CCC1CCCCN1CCCNC(=O)c1ccc2c(c1)N(Cc1ccccc1F)C(=O)c1ccccc1S2(=O)=O` (stereo unspecified), the Potency result is “inactive”.

For the molecule `CCOc1ccc(-c2cc(C(F)(F)F)c(C#N)c(SCC(=O)Nc3ccccc3)n2)cc1`, the Potency is 18.4 µM (active).

`COc1ccccc1-c1noc(-c2ccc(NCc3ccco3)c([N+](=O)[O-])c2)n1`: the Potency is 23.1 µM (active).

For the molecule `CCn1c(CNC(=O)C23CC4CC(CC(C4)C2)C3)nnc1SCC(=O)Nc1ccc(OC)cc1`, the Potency result is “inactive”.

Take `Cc1cc(C)nc(NC(=S)Nc2cccc(Cl)c2Cl)c1`: the Potency result is “inactive”.

With `Cc1ccc2nc(/C(C#N)=C/c3ccc(-c4ccc(C(=O)OC(C)C)cc4)o3)[nH]c2c1`, the Potency was 6.51 µM (active).

Consider `O=C1S/C(=C\c2ccc(N3CCOCC3)o2)C(=O)N1c1ccccc1`, for which the Potency is 2.8 µM (active).

Regarding `Cc1cc(C)c(S(=O)(=O)N2CCCCC2CCNC(=O)C(=O)NCc2ccco2)c(C)c1` (stereo unspecified), the Potency entry was “inactive”.

Turning to `O=C1/C(=C/c2c[nH]c3ccccc23)CCC/C1=C\c1c[nH]c2ccccc12`, the Potency was 18.4 µM (active).

As for `CN(C)c1ccc(/C=C/c2ccncc2)cc1`, the Potency was 20.6 µM (active).

As to `NNC(=S)Nc1c(F)cc(F)cc1Br`, the Potency entry is “inactive”.

Regarding `Cc1c(C)n(Cc2ccccc2)c2ccc(C(=O)NCc3ccco3)cc12`, the Potency result was “inactive”.

Regarding `CC(=O)Nc1ccc2c(c1)Cc1ccc(Cl)cc1-2`, the Potency entry was “inactive”.

Turning to `CC(O)CN(CC(C)O)c1ccc2c(c1)Cc1cc([N+](=O)[O-])ccc1-2` (stereo unspecified), the Potency was 3.26 µM (active).

As to `Cc1cc(-c2ccccc2)c2c3c(c(-c4ccccc4)n2n1)c(=O)n(C)c(=O)n3C`, the Potency was 18.4 µM (active).

Turning to `O=c1[nH]c2ccccc2n2c(=S)[nH]nc12`, the Potency result is “inactive”.

For the molecule `CCSc1nccc(-c2nn(-c3ccc(C)cc3)ccc2=O)n1`, the Potency entry was “inactive”.

As to `Cc1cc(C)c(N2C(=O)CC(Sc3ccccc3N)C2=O)c(C)c1` (stereo unspecified), the Potency entry was “inactive”.

As to `O=C(c1ccc(CS(=O)c2ccccc2Cl)o1)N1CCN(c2ccccc2F)CC1` (stereo unspecified), the Potency result was “inactive”.

For the molecule `COc1cc(C2C(C#N)=C(N)Oc3cc(O)ccc32)cc(OC)c1OC` (stereo unspecified), the Potency entry was “inactive”.

As for `COc1ccc2c(c1)N(C)/C(=C/c1cccc[n+]1C)S2`, the Potency is 14 µM (active).

In the case of `O=C(Cc1n[nH]c(=O)c2ccccc12)OCC(=O)c1ccc2c(c1)OCCO2`, the Potency entry was “inactive”.

For the molecule `COc1cc(N2CCCC2)c(OC)cc1/C=C1/NC(=S)NC1=O`, the Potency was 2.5 µM (active).

For the molecule `CCOC(=O)N1CCN(C(=O)c2ccccc2-c2ccccc2)CC1`, the Potency result was “inactive”.

In the case of `O=C(NCc1ccccc1)c1cccc2c1C(=O)c1ccc(/C=C/c3ccccc3)cc1S2(=O)=O`, the Potency is 18.4 µM (active).

`Cn1cc(/C=C/c2ccc3ccccc3n2)c2ccccc21`: the Potency was 20.6 µM (active).

`CSc1nc(N)c(C#N)c(-c2ccccc2Cl)c1C#N`: the Potency entry was “inactive”.

`COc1cc(/C=C(\C#N)c2nc3ccccc3[nH]2)ccc1OCc1ccccc1F`: the Potency is 18.4 µM (active).

On to `CCN(CC)CCCNc1ccc2ncn3c4ccc(O)cc4c(=O)c1c23`, for which the Potency is 18.4 µM (active).

For `O=C1C=CC(O)(c2cc(=O)c3c(O)cc(O)cc3o2)C=C1`, the Potency result was “inactive”.

Consider `O=C1OCC2=C1C(c1ccc3c(c1)OCO3)c1cc3c(cc1O2)OCO3` (stereo unspecified), for which the Potency result was “inactive”.

On to `NC(=O)c1c(Nc2nc3c(F)cccc3s2)sc2c1CCCC2`, for which the Potency result was “inactive”.

For `O=c1[nH]c2ccccc2n2c(C(F)(F)F)nnc12`, the Potency was 16.4 µM (active).

Regarding `COc1ccc(N(C)S(=O)(=O)c2cccc3cccnc23)c(OC)c1`, the Potency entry is “inactive”.

As to `Cc1nnc(N2C(=O)c3cccc4c([N+](=O)[O-])ccc(c34)C2=O)s1`, the Potency is 18.4 µM (active).

For the molecule `COC(=O)COc1cccc2c(=O)n(CC(=O)NCc3ccccc3)ccc12`, the Potency result was “inactive”.

In the case of `CCN(CC)c1ccc2cc(-c3nnc(-c4cccc(Cl)c4)o3)c(=O)oc2c1`, the Potency was 1.3 µM (active).

For the molecule `CCS(=O)(=O)N1N=C(c2ccc(C)cc2)CC1c1cc2ccc(OC)cc2nc1Cl` (stereo unspecified), the Potency entry is “inactive”.

In the case of `COc1ccc(NC(=O)C2(C)Cc3c(-c4cccc(NC(C)=O)c4)ccnc3O2)cn1` (stereo unspecified), the Potency result was “inactive”.

For `CCN(CC)c1ccc2cc(-c3nnc(-c4ccccc4)o3)c(=O)oc2c1`, the Potency is 0.627 µM (active).

With `CCCN(CCC)c1ccc(/C=C/c2ccnc3ccccc23)cc1`, the Potency is 20.6 µM (active).

As for `COc1ccc2nc(Nc3nc(CSc4ccc(C)cc4)cc(=O)[nH]3)nc(C)c2c1`, the Potency entry is “inactive”.

On to `CC(C)CC(=O)NC(=S)N(Cc1ccccc1)Cc1ccccc1`, for which the Potency result is “inactive”.

With `O=C(c1ccccc1)C1C(=O)c2ccccc2C1=O`, the Potency result was “inactive”.

`CN1/C(=C\C=C2/SC(=S)NC2=O)C(C)(C)c2ccccc21`: the Potency was 2.5 µM (active).

Consider `CCOc1ccccc1Nc1nnc(-c2cc3cc(Cl)ccc3oc2=O)s1`, for which the Potency result is “inactive”.

Turning to `COc1cc(C(=O)N/N=C/C2CC=CCC2)cc(OC)c1OC` (stereo unspecified), the Potency entry is “inactive”.

For the molecule `O=C(Nc1ccc(Cl)cc1)Nc1ccon1`, the Potency result is “inactive”.

In the case of `CCOc1ccccc1C(=O)Nc1c(C(=O)Nc2ccc(F)cc2)oc2ccccc12`, the Potency result is “inactive”.

`COc1ccc(N2CC(C(=O)N/N=C/c3ccc(C)cc3)CC2=O)cc1` (stereo unspecified): the Potency entry is “inactive”.

In the case of `Cc1cc(OCC(=O)Nc2nnc(C3CC3)s2)ccc1Cl`, the Potency result is “inactive”.

As for `COc1c(-c2ccc(O)c(O)c2)oc2cc(O)cc(O)c2c1=O`, the Potency result was “inactive”.

With `COc1ccc(OC)c2sc(NC(=O)CCS(=O)(=O)c3ccccc3)nc12`, the Potency result is “inactive”.

In the case of `COCCCN(C(C)=O)c1nc(-c2ccc(OC)cc2)cs1`, the Potency result was “inactive”.

As to `CC(=O)c1cccc(NC(=S)N2c3ccccc3CC2C)c1` (stereo unspecified), the Potency result is “inactive”.

Take `COC(=O)c1sccc1NC(=S)Nc1cc(C)cc(C)c1`: the Potency result is “inactive”.

On to `O=[N+]([O-])c1ccc(N/N=C/C=C/c2ccco2)cc1`, for which the Potency was 16.4 µM (active).

For the molecule `COc1ccc2nc(NC(=O)c3nc(S(=O)(=O)Cc4cccc(C)c4)ncc3Cl)sc2c1`, the Potency entry is “inactive”.

Consider `CC(=O)c1c(C)oc2c1cc(NS(=O)(=O)c1ccc(Br)cc1)c1ccccc12`, for which the Potency result was “inactive”.
